CYP2C9 act = human CYP2C9 activators, primary screen, biochemical, luminescence; Cytochrome P450 2C9 (Homo sapiens), P11712; recombinant CYP2C9, luciferin-H conversion; stronger effect = higher value; factor 1 = untreated enzyme, 0 = blocked; activation factor at 5 µM; 96,000 compounds, 1.4% hits;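 active = activation factor of 2 or more for CYP2C9 at a 5 µM dose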;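 note: 0 = sulfaphenazole-blocked wells and 1 = vehicle-only wells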
D1 allo mod = D1 CRE-luciferase signal change, two-sided – cell-based, HEK293 D1, dopamine EC30, D1 allosteric modulator project, primary screen. dopamine EC30 potentiation; actives deviate in either direction. B-score at 10 µM. 58,000 compounds, 5.9% hits. AID 641, 2007;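 active = luminescence count or its row- and column-corrected plate score outside the 99.7% band of the plate's sample wells, on either side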
CYP2C19 act = human CYP2C19 activators, primary screen, biochemical, luminescence. 96,000 tested, under 10 active. AID 1025, 2008. recombinant CYP2C19, luciferin-H EGE luminescence; stronger effect = higher value; 0 = fully inhibited enzyme, 1 = untreated enzyme. activation factor at 5 µM;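 active = activation factor of at least 2 at 5 µM in the primary screen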;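 note: 0 = wells with 2.5 mM tranylcypromine and 1 = vehicle-only wells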
DAT uptake mod = changed hDAT dopamine uptake under cocaine IC80, either direction, primary screen, cocaine antagonist project, cell-based, LLC-PK1 hDAT, [14C]-dopamine uptake, MLSMR | Sodium-dependent dopamine transporter (Homo sapiens), Q01959 | LLC-PK1 hDAT cells, [14C]-dopamine uptake with cocaine IC80; actives deviate in either direction | B-score at 10 µM | 110,000 compounds, 1.3% hits | AID 449768, 2010;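 active = Z score or B-score, a plate-position-corrected score, falls beyond the plate's 99.7% confidence bounds, in either direction; inactive = both scores lie inside the 99.7% bounds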;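 note: scored against the spread of the other compound wells on the same plate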
Target sequence (Q01959 whole entry, looked up): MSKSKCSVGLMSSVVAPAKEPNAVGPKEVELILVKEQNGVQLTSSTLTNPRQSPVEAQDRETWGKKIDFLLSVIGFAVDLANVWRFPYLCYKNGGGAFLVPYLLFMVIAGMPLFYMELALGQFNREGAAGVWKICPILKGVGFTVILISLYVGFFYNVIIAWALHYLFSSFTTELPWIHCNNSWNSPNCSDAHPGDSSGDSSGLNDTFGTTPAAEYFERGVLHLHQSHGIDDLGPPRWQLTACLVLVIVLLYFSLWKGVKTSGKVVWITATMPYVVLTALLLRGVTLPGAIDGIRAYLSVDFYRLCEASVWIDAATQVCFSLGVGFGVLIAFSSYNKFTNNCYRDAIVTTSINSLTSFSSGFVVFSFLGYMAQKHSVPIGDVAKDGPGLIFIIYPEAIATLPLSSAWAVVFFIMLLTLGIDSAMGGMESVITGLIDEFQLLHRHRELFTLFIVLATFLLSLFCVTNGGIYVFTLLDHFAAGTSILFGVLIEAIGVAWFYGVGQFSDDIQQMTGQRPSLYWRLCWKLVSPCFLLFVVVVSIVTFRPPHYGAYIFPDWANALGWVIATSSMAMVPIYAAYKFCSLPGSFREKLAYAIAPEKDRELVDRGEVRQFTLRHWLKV
CYP2C9 inh = blockers of cytochrome P450 2C9 activity – biochemical, luminescence, ADME assay, primary screen; P11712; CYP2C9 Supersomes, luciferin-H conversion; inhibition, % at 5 µM; 96,000 compounds, 20% hits; AID 777, 2007;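 active = blocking of liver enzyme CYP2C9 beyond about 50% at 5 µM, limit read from the data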
CYP2C19 inhib = blockers of cytochrome P450 2C19 activity – biochemical, luminescence, ADME assay, primary screen. P33261. CYP2C19 Supersomes, luciferin-H EGE luminescence, 30 min. inhibition, % at 5 µM. 96,000 compounds, 21% hits;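 active = CYP2C19 inhibition above a set limit at 5 µM in the primary screen, cut at about 50% in these data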;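 note: plate controls were negative control wells for no effect and 2.5 mM tranylcypromine positive control for full effect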
D1 mod confirm = D1 receptor positive allosteric modulators, retest, confirmation, cell-based, HEK293 D1, CRE-luciferase, duplicate; 2,200 compounds, 88% hits; luminescence at 10 µM; shares compounds with D1 allo mod; dopamine EC30 potentiation; stronger effect = higher value;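 active = luminescence in either of two replicates above the same-plate mean plus 3 SD of the low-dose dopamine control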
D1 no dopamine = D1 receptor agonism without dopamine, confirmation, mechanism study for D1 allosteric modulator project, cell-based, HEK293 D1, CRE-luciferase, secondary assay 1 | shares compounds with D1 allo mod | luminescence at 10 µM | luminescence, no dopamine; stronger effect = higher value | 1,900 compounds, 0.8% hits; in the data active = luminescence above about 3900
Isoprot counter = counter-screen for D1 modulators: isoproterenol response in HEK293 cells | HEK293 D1 CRE-luciferase, isoproterenol EC30 counter-screen | calls only at 10 µM | shares compounds with D1 allo mod | 2,200 compounds, 63% hits;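 active = luminescence in either replicate above plate mean of wells with a partly effective reference agonist dose plus 3 SD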;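 note: isoproterenol raises cAMP through native beta-adrenoceptor Gs so signal bypasses D1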
* = called active by the depositor; i = inactive; . = not tested or not shown; + = active, no number. An excerpt weighted towards active compounds, which were near 28% of everything screened.

SMILES | CYP2C9 act | D1 allo mod | CYP2C19 act | DAT uptake mod | CYP2C9 inh | CYP2C19 inhib | D1 mod confirm | D1 no dopamine | Isoprot counter
C=CCn1c(N)c(C(=O)OC(C)CC)c2nc3ccccc3nc21 (stereo unspecified) | 0.2 | 7.5* | 0.4 | 2.1 | 83* | 56* | 14864* | 1544 | +
COc1ccc(OC)c(NC2c3ncccc3C(=O)N2Cc2ccco2)c1 (stereo unspecified) | 0.7 | 8.7* | 0.7 | -0.32 | 27 | 29 | 11124* | . | +
COc1ccc(C2CC(c3cccs3)=Nc3ccccc3S2)cc1 (stereo unspecified) | . | . | . | -1.3 | . | . | . | . | .
O=C(O)C1CC(=O)N(c2ccc(OCc3c(F)cccc3Cl)cc2)C1 (stereo unspecified) | 0.9 | -0.99 | 1 | -0.052 | 7 | -2 | . | . | .
CSc1nc(-c2ccccc2)nc(SC)c1C(C)=O | 1.1 | 0.033 | 0.9 | -0.55 | -12 | 11 | . | . | .
N#C/C(=N\Nc1ccccc1Cl)C(=O)c1ccccc1 | 0.8 | . | 0.7 | . | 22 | 30 | . | . | .
O=C(CC1SC(=NC2CCCCC2)NC1=O)Nc1ccccc1 (stereo unspecified) | . | 2.6* | . | 0.24 | . | . | 6104* | 1644 | i
CCn1cc(C(=O)OCc2cccc(Br)c2)c(=O)c2ccc(C)nc21 | 0.8 | 6.6* | 0.9 | 1.1 | 17 | 14 | 14972* | 1524 | +
CCOCc1cnc(C)nc1NCC(=O)c1c(C)[nH]c2ccc(OC)cc12 | 1 | . | 1 | 0.043 | -1 | 2 | . | . | .
COc1ccc(CCN2CC34C=CC(O3)C(C(=O)NCc3ccccc3)C4C2=O)cc1OC (stereo unspecified) | 0.5 | 0.9 | 1 | -0.033 | 49 | 3 | . | . | .
COC(=O)CN(C#N)c1nc(OC)nc(N(C)C)n1 | 1.2 | -0.76 | 0.9 | 0.9 | -15 | 14 | . | . | .
COc1ccc(OC)c(NC(=O)CSc2nc3ccccc3c(=O)n2CCNC(C)=O)c1 | . | 9.7* | . | -0.81 | . | . | 9716* | 1560 | i
Cc1oc(-c2ccccc2Cl)nc1CSCC(=O)O | 0.9 | . | 1 | -0.17 | 7 | -1 | . | . | .
CCOC(=O)COc1ccc2c(c1)C(=O)CC(C)(C)O2 | 0.9 | 0.053 | 0.9 | -0.23 | 13 | 13 | . | . | .
O=C(c1ccco1)N(Cc1cc2ccccc2[nH]c1=O)CC1CCCO1 (stereo unspecified) | 1 | . | 0.9 | 0.17 | -4 | 8 | . | . | .
CCOc1cc2c(C#N)c(N3CCOCC3)nc(N)c2c(N)n1 | 0.6 | 12* | 0.9 | 1.2 | 43 | 10 | 11932* | 1728 | +
CCn1ncc(C2=NOC(C(=O)Nc3ccc4c(c3)OCO4)C2)c1C (stereo unspecified) | 0.7 | 4.6* | 0.4 | 0.54 | 28 | 56* | 7668* | 1584 | i
CCC(=O)N1CCc2cc(OC)c(OC)cc2C1COc1ccc(C(=O)OC)cc1 (stereo unspecified) | 0.7 | 15* | 0.4 | 0.22 | 33 | 60* | 20996* | 3492 | +
COc1ccc(S(=O)(=O)NCc2ccco2)cc1-c1nnc2c3ccccc3c(C)nn12 | 0.9 | 8.6* | 0.9 | 0.93 | 14 | 14 | 8232* | 1520 | +
O=C(CCc1n[nH]c(=O)[nH]c1=O)N1CCOCC1 | 1 | 0.2 | 1.1 | -0.24 | -2 | -7 | . | . | .
Cn1c(=O)c2c(SCc3ccccc3)nc(-c3ccco3)nc2n(C)c1=O | 0.9 | 3.3* | 1 | -0.00094 | 5 | -1 | 12880* | 1832 | i

Source: PubChem
